Composite z-score and z-score data for five compounds are collected here from PubChem BioAssay.

The test system of assay [1] is Plasmodium falciparum Sir2 (PF13_0152, Sir2A). The experiment in a line: pfSir2 binders on small-molecule microarrays, primary screen, biochemical, small-molecule microarray, 635 nm fluorescence (AID 1098).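 Further: score merges spot fluorescence intensity with its signal-to-noise ratio.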 As to conditions: small-molecule microarray binding, fluorescence 635 nm; higher = more signal.
The nature of assay [2]: small-molecule microarray binders of probe aDKK1, primary screen, biochemical, biotinylated probe, 635/667 nm fluorescence (AID 1099).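 Further: score merges 667nm spot fluorescence with signal to noise across triplicate slides.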 The settings on record: higher = more signal.
Assay [3] in a line: small-molecule microarray binders of probe aCHRDL2, primary screen, biochemical, biotinylated probe, 635/667 nm fluorescence (AID 1100). As to conditions: higher = more signal.
A short description of assay [4]: splicing luciferase reporter signal modulators, primary screen, spliceosome inhibition project, cell-based, HEK293, splice +/- reporter (AID 1101).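 Further: HEK293 cells carrying a splicing-competent luciferase reporter gene; test concentration not given here.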 The settings on record: luminescence, 24 h, higher = more signal, called active from +8 up or from −8 down. On the technique in general: In a reporter assay the amount or activity of a reporter protein is the signal.
Assay [5] has as its target Fibroblast growth factor 10 (Homo sapiens) (UniProt O15520). Description: FGF10 binders on small-molecule microarrays, primary screen, biochemical, small-molecule microarray, 635 nm fluorescence (AID 1102). As to conditions: FGF10 binding, fluorescence 635 nm, higher = more signal.
Assay [6] relates to glycogen synthase kinase-3 (GSK3A per assay name; protocol says GSK3B). The experiment in a line: GSK3 binders on small-molecule microarrays, primary screen, biochemical, small-molecule microarray, 635 nm fluorescence, GSK3A (AID 1103). Further: the record names both GSK3A and GSK3B. As to conditions: small-molecule microarray binding, fluorescence 635 nm; higher = more signal.
Assay [7] concerns the target Epidermal growth factor receptor (Homo sapiens) (UniProt P00533). Description: EGFR binders on small-molecule microarrays, primary screen, biochemical, small-molecule microarray, 635 nm fluorescence (AID 1104).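 Further: score merges 667 nm emission intensity with spot signal to noise over triplicate slides.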 As to conditions: EGFR binding, higher = more signal.
The target in assay [8] is Follistatin-related protein 3 (Homo sapiens) (UniProt O95633). Description: FSTL3 binders on small-molecule microarrays, primary screen, biochemical, small-molecule microarray, 635 nm fluorescence (AID 1105).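 Further: score merges emission near 667 nm and signal to noise per printed spot across three slides.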 As to conditions: FSTL3 binding, higher = more signal.
Chain of Follistatin-related protein 3 (Homo sapiens) (O95633 whole entry, looked up): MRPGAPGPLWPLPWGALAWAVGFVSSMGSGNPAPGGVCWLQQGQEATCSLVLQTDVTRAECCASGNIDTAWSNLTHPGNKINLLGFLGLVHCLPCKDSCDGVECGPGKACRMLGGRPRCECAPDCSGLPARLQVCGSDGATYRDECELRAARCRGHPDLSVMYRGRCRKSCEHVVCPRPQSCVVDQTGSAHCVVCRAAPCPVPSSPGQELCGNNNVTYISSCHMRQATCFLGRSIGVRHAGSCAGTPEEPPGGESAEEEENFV
The target of assay [9] is Dickkopf-related protein 1 (Homo sapiens) (UniProt O94907). Description: DKK1 binders on small-molecule microarrays, primary screen, biochemical, small-molecule microarray, 635 nm fluorescence scan (AID 1106).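 Further: score merges emission near 667 nm with signal to noise over three replicate slides.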 As to conditions: DKK1 binding, higher = more signal.
Chain of Dickkopf-related protein 1 (Homo sapiens) (O94907 whole entry, looked up): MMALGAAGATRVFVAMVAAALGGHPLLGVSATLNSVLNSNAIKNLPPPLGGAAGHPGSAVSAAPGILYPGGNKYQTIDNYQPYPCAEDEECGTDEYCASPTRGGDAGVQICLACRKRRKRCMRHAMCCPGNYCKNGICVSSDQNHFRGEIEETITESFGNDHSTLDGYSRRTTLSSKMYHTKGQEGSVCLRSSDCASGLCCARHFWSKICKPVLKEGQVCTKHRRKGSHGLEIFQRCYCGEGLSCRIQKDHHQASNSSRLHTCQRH
Assay [10] has as its system Inhibin beta A chain (activin A). Description: INHBA (activin A) binders on microarrays, primary screen, biochemical, small-molecule microarray, 635 nm fluorescence scan (AID 1107).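 Further: mouse activin A protein probed at 4.33 µg/mL on printed slides; score merges bound-protein fluorescence near 667 nm with spot signal-to-noise.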 The settings on record: small-molecule microarray binding, higher = more signal.
Assay [11] concerns Human papillomavirus type 1a protein E7 (residues 44-93). The experiment in a line: HPV1a E7 fragment binders on microarrays, primary screen, biochemical, small-molecule microarray, residues 44-93, 635 nm fluorescence (AID 1108).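 Further: E7 fragment applied at 1 µg/mL in TBST for 1 h at 4 C; score combines spot fluorescence with its signal to noise ratio.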 The settings on record: small-molecule microarray binding, fluorescence 635 nm; higher = more signal.
Assay [12] is described as follows: modulators of HCV replicon luciferase signal, primary screen, HCV replication inhibitor project, Huh7 cells, luciferase reporter (AID 1109).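 Further: huh7 hepatoma cells harbouring a luciferase neomycin HCV replicon reporter; luciferase luminescence as measure of HCV replicon replication; test concentration not given here.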 As to conditions: 48 h, higher = more signal. In general terms: Replicon systems follow genome replication, usually without infectious particles.
Assay [13] has as its target Left-right determination factor 2 (Homo sapiens) (UniProt O00292). The experiment in a line: LEFTY2 binders on small-molecule microarrays, primary screen, biochemical, small-molecule microarray, 635 nm fluorescence scan (AID 1110). As to conditions: LEFTY2 binding, higher = more signal.
For assay [14], the target named is Calmodulin-1 (Homo sapiens) (UniProt P0DP23). The experiment in a line: CALM1 binders on microarrays, EGTA buffer, profiling panel, biochemical, small-molecule microarray, Cy5-labelled CALM1 (AID 1111).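 Further: labelled calmodulin applied in Tris saline Tween buffer holding calcium plus EGTA and DTT.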 As to conditions: Cy5-CALM1 binding fluorescence, higher = more signal.
The target is the same in assay [15]. Description: calcium-bound CALM1 binders on microarrays, profiling panel, artefact control for SMM control-protein annotation, biochemical, small-molecule microarray, Cy5-labelled CALM1, plus calcium (AID 1112).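 Further: score merges spot fluorescence with signal to noise from triplicate slides.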 The settings on record: Cy5-CALM1 binding fluorescence, higher = more signal.
Assay [16] is described as follows: small-molecule microarray binders of probe aWnt5a, primary screen, biochemical, biotinylated probe, 635/667 nm fluorescence (AID 1113).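 Further: score merges 667 nm fluorescence intensity with signal-to-noise per printed feature.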 As to conditions: higher = more signal.
A short description of assay [17]: small-molecule microarray binders of probe aShh, primary screen, biochemical, biotinylated probe, 635/667 nm fluorescence (AID 1114).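 Further: probe is biotin-labelled aShh protein from a stem cell growth factor screen; measures binding of labelled protein to compounds printed on the slide; score merges feature fluorescence at 667 nm with signal-to-noise.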 As to conditions: higher = more signal.
A short description of assay [18]: small-molecule microarray binders of probe aNog, primary screen, biochemical, biotinylated probe, 635/667 nm fluorescence (AID 1115).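 Further: probe is biotinylated aNog protein used at 0.15 µg/mL for 1 h at 4 C; z-score combines 667 nm fluorescence of each spot with its signal to noise.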 As to conditions: higher = more signal.
Assay [19] has as its target Torsin-1A-interacting protein 1 (Homo sapiens) (UniProt Q5JTV8). Description: LAP1 binders from COS7 cell lysate, primary screen, small-molecule microarray, 635/667 nm fluorescence (AID 1116). As to conditions: COS7-hLAP1 lysate binding, 635 nm fluorescence, higher = more signal.
Assay [20] deals with Alpha-bungarotoxin (Bungarus multicinctus) (UniProt P60615). Description: alpha-bungarotoxin binders on microarray, profiling panel, artefact control for SMM control protein annotation, biochemical, small-molecule microarray, Alexa647 label, 635/667 nm fluorescence (AID 1117). The settings on record: alpha-BTX-A647 binding fluorescence, higher = more signal.
Chain of Alpha-bungarotoxin (Bungarus multicinctus) (P60615 whole entry, looked up): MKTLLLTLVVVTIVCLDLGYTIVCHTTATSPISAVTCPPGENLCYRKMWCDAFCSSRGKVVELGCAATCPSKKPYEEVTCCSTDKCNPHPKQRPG

Active and inactive are the calls of the source.

Chain of Left-right determination factor 2 (Homo sapiens) (O00292 whole entry, looked up): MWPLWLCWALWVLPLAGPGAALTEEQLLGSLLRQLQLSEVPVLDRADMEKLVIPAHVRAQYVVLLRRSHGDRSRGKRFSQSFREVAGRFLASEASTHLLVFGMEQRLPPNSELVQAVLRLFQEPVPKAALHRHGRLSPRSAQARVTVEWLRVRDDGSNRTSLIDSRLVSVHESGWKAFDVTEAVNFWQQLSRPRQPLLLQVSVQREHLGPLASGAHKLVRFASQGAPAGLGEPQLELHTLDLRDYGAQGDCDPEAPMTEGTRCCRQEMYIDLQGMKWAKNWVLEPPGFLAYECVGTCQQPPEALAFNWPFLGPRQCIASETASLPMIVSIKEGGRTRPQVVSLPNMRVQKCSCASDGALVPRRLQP
Chain of Epidermal growth factor receptor (Homo sapiens) (P00533 whole entry, looked up): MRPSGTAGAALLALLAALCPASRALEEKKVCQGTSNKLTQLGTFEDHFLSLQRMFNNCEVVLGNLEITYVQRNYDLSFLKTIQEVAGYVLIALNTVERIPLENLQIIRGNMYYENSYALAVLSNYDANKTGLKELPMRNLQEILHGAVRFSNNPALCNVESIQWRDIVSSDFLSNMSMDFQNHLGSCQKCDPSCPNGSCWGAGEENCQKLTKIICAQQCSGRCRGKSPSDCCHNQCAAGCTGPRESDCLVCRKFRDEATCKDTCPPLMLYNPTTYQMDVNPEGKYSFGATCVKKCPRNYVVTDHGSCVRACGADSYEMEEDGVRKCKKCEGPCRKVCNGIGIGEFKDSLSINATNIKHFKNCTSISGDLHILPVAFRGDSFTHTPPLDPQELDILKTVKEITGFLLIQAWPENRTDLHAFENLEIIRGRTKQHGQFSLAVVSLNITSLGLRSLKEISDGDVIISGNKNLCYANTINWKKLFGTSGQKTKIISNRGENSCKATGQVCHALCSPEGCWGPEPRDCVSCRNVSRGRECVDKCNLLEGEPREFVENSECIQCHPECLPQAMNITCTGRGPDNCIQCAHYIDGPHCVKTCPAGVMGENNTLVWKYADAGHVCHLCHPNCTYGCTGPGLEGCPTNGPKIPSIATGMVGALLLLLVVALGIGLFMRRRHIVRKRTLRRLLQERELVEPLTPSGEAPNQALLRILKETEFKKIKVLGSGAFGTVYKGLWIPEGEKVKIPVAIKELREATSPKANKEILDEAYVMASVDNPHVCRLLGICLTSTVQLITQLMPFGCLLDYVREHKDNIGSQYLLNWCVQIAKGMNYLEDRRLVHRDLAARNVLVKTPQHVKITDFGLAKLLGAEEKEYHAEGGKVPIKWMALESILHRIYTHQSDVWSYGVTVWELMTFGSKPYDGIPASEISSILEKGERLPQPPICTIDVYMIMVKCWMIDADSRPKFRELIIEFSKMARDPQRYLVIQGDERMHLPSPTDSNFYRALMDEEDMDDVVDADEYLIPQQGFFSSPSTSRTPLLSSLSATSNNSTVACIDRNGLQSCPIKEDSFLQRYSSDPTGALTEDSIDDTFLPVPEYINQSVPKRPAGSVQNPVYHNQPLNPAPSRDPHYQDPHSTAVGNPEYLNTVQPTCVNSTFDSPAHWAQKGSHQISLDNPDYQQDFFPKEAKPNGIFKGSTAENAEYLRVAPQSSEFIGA
Chain of Fibroblast growth factor 10 (Homo sapiens) (O15520 whole entry, looked up): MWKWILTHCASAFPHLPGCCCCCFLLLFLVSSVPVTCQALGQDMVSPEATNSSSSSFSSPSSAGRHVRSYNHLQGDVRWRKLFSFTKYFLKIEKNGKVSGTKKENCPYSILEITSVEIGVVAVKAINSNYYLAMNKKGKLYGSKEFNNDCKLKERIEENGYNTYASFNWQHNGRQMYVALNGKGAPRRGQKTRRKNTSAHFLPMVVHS
Chain of Torsin-1A-interacting protein 1 (Homo sapiens) (Q5JTV8 whole entry, looked up): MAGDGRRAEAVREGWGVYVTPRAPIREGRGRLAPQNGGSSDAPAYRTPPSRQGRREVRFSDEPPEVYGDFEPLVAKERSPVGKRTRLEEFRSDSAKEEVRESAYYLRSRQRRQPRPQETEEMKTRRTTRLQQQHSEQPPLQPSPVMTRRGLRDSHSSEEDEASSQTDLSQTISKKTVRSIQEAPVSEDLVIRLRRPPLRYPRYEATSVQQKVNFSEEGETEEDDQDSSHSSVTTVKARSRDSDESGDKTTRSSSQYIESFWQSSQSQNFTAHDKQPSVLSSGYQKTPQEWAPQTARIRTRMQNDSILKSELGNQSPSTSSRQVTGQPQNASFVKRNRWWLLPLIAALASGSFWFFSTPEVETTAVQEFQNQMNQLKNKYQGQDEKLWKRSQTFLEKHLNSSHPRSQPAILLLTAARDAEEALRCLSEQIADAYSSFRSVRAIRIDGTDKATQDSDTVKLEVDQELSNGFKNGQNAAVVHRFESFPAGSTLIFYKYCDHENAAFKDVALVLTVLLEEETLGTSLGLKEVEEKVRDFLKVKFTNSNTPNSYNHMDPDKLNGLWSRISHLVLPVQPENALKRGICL

For `COc1ccc(COC(=O)NN=C2C[C@@H](O)[C@@H](O)[C@@H]3[C@@H]4C(=O)N(C5CCCCC5)C(=O)[C@@H]4CC[C@@H]23)cc1`, the composite z-score was -0.123 in assay [1]; 0.202 in [2]; 1.38 in assay [3]; -0.28 in assay [5]; -0.145 in assay [6]; -0.583 in [7]. The composite z-score was -0.248 in assay [8]; -0.88 in assay [9]; 0.105 in assay [10]; 0.14 in assay [11]; 0.0141 in assay [13]; -0.53 in assay [14]. The composite z-score in assay [15] was -0.811; in [16] it was -0.0529; in [17], -0.0769; in assay [18] it was -0.261; in [19] it was -0.011; in [20] it was 0.229. Moreover, the z-score in assay [4] was 0.299 (inactive); in assay [12], -1.76.

On to `COC(=O)CC=C[C@@H](C)[C@@H](C=NOC[C@@H](C)[C@H](OCc1ccccc1)C(C)C)NS(=O)(=O)c1ccc(C)cc1`, for which the composite z-score was -0.196 in assay [1]; -0.439 in assay [2]; -0.75 in [3]; -0.714 in assay [5]; -1.15 in [6]; -0.0573 in [7]. In addition, the composite z-score is -0.888 in [8]; 0.0424 in assay [9]; 0.168 in assay [10]; -0.482 in assay [11]; 0.21 in assay [13]; -1.51 in assay [14]. For the same compound, the composite z-score was -1.26 in [15]; -0.148 in assay [16]; -0.0977 in assay [17]; -0.541 in assay [18]; 0.161 in assay [19]; -1.25 in [20]. Besides, the z-score was -0.21 (inactive) in assay [4] and -1.44 in assay [12].

For the compound `COC(=O)CC=C[C@@H](C)[C@@H](C=NOC[C@@H](O)COCc1ccco1)OC`, the composite z-score in [1] was 1.05; in assay [2], -0.589; in assay [3], -1.34; in [5] it was -0.469; in assay [6], 0.149; in assay [7] it was -0.446. For the same compound, the composite z-score was -0.0313 in assay [8]; 1.15 in [9]; 0.533 in assay [10]; 0.134 in [11]; 0.999 in assay [13]; -0.809 in assay [14]. Besides, the composite z-score in assay [15] was -2.21; in [16], -0.172; in assay [17] it was -0.243; in assay [18], -0.353; in assay [19], 0.329; in assay [20], -0.741. The z-score in assay [4] is -0.485 (inactive); in assay [12], 0.674.

Take `O=C1[C@H]2[C@H]3[C@H](O)[C@H](O)CC(=NO[C@@H]4O[C@H](CO)[C@@H](O)[C@H](O)[C@H]4O)[C@@H]3CC[C@H]2C(=O)N1c1cccc(Oc2ccccc2)c1`: the composite z-score in assay [1] was 0.405; in [2], -0.327; in assay [3] it was -0.595; in [5], 0.659; in assay [6], 0.736; in [7], 0.778. Besides, the composite z-score was found to be 0.711 in assay [8]; 0.701 in [9]; 0.374 in [10]; 0.418 in [11]; 0.982 in [13]; 0.209 in assay [14]. Besides, the composite z-score in [15] was 0.0635; in [16], -0.0506; in [17] it was -0.0362; in [18], -0.0675; in [19] it was 0.593; in [20], -0.447. In addition, the z-score in assay [4] is 0.302 (inactive); in assay [12], -0.174.

Consider `CCN1C(=O)[C@H]2[C@H]3[C@H](O)[C@H](O)CC(=NO[C@H](C)c4cn([C@H](CO)Cc5ccccc5)nn4)[C@@H]3CC[C@H]2C1=O`, for which the composite z-score in [1] was 0.955; in assay [2], 0.245; in [3] it was -0.681; in [5], 0.869; in assay [6], 0.978; in assay [7], 0.587. Moreover, the composite z-score in assay [8] is 1.05; in [9], 0.553; in [10], -0.802; in [11] it was 0.485; in assay [13], 0.741; in assay [14], 0.782. Besides, the composite z-score is -0.0865 in [15]; -0.0573 in [16]; -0.358 in assay [17]; 0.202 in assay [18]; 0.476 in assay [19]; 1.29 in assay [20]. The figures for the z-score in assay [4] and in assay [12] were -0.05 (inactive) and -1.02, respectively.
